Laboratory results reported in PubChem BioAssay AID492973 (The Scripps Research Institute Molecular Screening Center, 2010).
Active and inactive are the calls of the source.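 Rule for the calls: active = inhibition above 50% of the enzyme in parasite cell lysate; inactive = the rest.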

assay: malaria lysate leucine aminopeptidase inhibition – cell lysate, fluorescence, Plasmodium falciparum lysate, powder samples, late-stage follow-up (AID 492973); conditions: P. falciparum cell lysate, H-Leu-NHMec fluorescence; at 5 µM; hits give high values

Structure (SMILES)	inhibition
Cc1ccc(-n2c(C)cc(C(=O)COC(=O)c3ccc[nH]c3=O)c2C)cc1C	54% (active)
COC(=O)c1c(NC(=O)[C@H]2CCCC[C@H]2C(=O)O)sc2c1CCCCC2	65% (active)
COc1cc(NC(=O)CSc2nnc3c(C)cc4cc(C)cc(C)c4n23)c(C(=O)O)cc1OC	55% (active)
O=C(Nc1cccc(Cl)c1)[C@H]1CC=CC[C@H]1C(=O)O	24% (inactive)
CCCCc1c(O)nc(SCC(=O)Nc2ccc3c(c2)CCC3)[nH]c1=O	21% (inactive)
O=C(CSc1nccc(=O)[nH]1)Nc1ccc(Br)c(Cl)c1	43% (inactive)
O=C(O)Cc1ccc(NC(=O)Nc2ccc(Br)cc2)cc1	41% (inactive)
COC(=O)c1c(-c2ccc(C)cc2)csc1NC(=O)[C@H]1CC=CC[C@H]1C(=O)O	58% (active)
COc1cc(NC(=O)CSc2nc3c(C)ccc(C)c3cc2C)c(C(=O)O)cc1OC	74% (active)
CCOC(=O)c1c(-c2ccc(C)cc2)csc1NC(=O)[C@H]1CC=CC[C@H]1C(=O)O	48% (inactive)
COc1ccc2nc(SCC(=O)Nc3cc(OC)c(OC)cc3C(=O)O)c(C)cc2c1	66% (active)
O=c1cc(-c2ccc(Cl)c(Cl)c2)[nH][nH]1	13% (inactive)
Cc1cc(C(=O)COC(=O)c2ccc[nH]c2=O)c(C)n1-c1ccc(F)cc1	32% (inactive)
S=c1nc(-c2ccccc2Br)[nH][nH]1	26% (inactive)
CCN(CC)c1ccc(NC(=O)CSc2nc(C)cc(=O)[nH]2)cc1	52% (active)
O=C(CSc1nc(O)cc(=O)n1-c1ccccc1)Nc1ccc2c3c(cccc13)CC2	22% (inactive)
